# Data published in PubChem BioAssay (NCI).
# Values joined by “and” are separate entries in the source; they are usually repeats but may differ in a detail not shown here. Identical values can stand only once. The panel holds about 83,000 compounds, 20% with a hit somewhere; the sample as a whole holds those more often.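 Plates (96-well) were seeded with cells, treated with compound at one concentration, and incubated for 48 hours before percent growth was determined.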 Active and inactive are the calls of the source. How the source made its calls: active means growth percent below 10; inactive means the rest. Where a SMILES comes first, the peptide text is derived from it.
# Key:
# Assay in all cases: NCI-60 one-dose screen, 48 h (100 = growth as untreated, 0 = no growth, -100 = all killed)
# SR leukemia = settings: 10 µM unless noted
# RPMI-8226 leukemia = settings: 10 µM unless noted
# OVCAR-8 ovarian = settings: 10 µM unless noted
# OVCAR-5 ovarian = settings: 10 µM unless noted
# OVCAR-4 ovarian = settings: 10 µM unless noted
# SK-OV-3 ovarian = settings: 10 µM unless noted
# IGROV1 ovarian = settings: 10 µM unless noted
# OVCAR-3 ovarian = settings: 10 µM unless noted
# HS 578T breast = settings: 10 µM unless noted
# NCI/ADR-RES ovarian = settings: 10 µM unless noted
# T-47D breast = settings: 10 µM unless noted
# BT-549 breast = settings: 10 µM unless noted
# MDA-MB-435 melanoma = settings: 10 µM unless noted
# SW-620 colon = settings: 10 µM unless noted
# MCF7 breast = system: MCF7 breast
# HCT-116 colon = settings: 10 µM unless noted
# HCC-2998 colon = settings: 10 µM unless noted
# KM12 colon = settings: 10 µM unless noted
Structure (SMILES),growth (SR leukemia),growth (RPMI-8226 leukemia),growth (OVCAR-8 ovarian),growth (OVCAR-5 ovarian),growth (OVCAR-4 ovarian),growth (SK-OV-3 ovarian),growth (IGROV1 ovarian),growth (OVCAR-3 ovarian),growth (HS 578T breast),growth (NCI/ADR-RES ovarian),growth (T-47D breast),growth (BT-549 breast),growth (MDA-MB-435 melanoma),growth (SW-620 colon),growth (MCF7 breast; 10 µM unless noted),growth (HCT-116 colon),growth (HCC-2998 colon),growth (KM12 colon),growth (MCF7 breast; 10 µM),growth (MCF7 breast; 100 µM)
C#CCOC(=O)Nc1ccccc1,111% (inactive),105% (inactive),103% (inactive),95.8% (inactive),93.5% (inactive),109% (inactive),109% (inactive),115% (inactive),105% (inactive),104% (inactive),109% (inactive),106% (inactive),98.8% (inactive),105% (inactive),87.4% (inactive),105% (inactive),100% (inactive),110% (inactive),,
CN1CNC(=O)NC1,106% (inactive) and 79.6% (inactive),113% (inactive) and 104% (inactive),106% (inactive) and 98.6% (inactive),112% (inactive) and 111% (inactive),119% (inactive) and 112% (inactive),112% (inactive) and 105% (inactive),137% (inactive) and 97.8% (inactive),112% (inactive) and 107% (inactive),109% (inactive) and 96.5% (inactive),109% (inactive) and 103% (inactive),112% (inactive) and 100% (inactive),97.8% (inactive) and 112% (inactive),106% (inactive) and 115% (inactive),105% (inactive) and 104% (inactive),109% (inactive) and 96.4% (inactive),105% (inactive),113% (inactive) and 102% (inactive),117% (inactive) and 105% (inactive),,
Nc1ccc2c(O)cc(S(=O)(=O)O)cc2c1,86.3% (inactive),85% (inactive),105% (inactive) and 97.8% (inactive),103% (inactive),93.5% (inactive),96.1% (inactive) and 96.6% (inactive),130% (inactive) and 86.1% (inactive),126% (inactive) and 105% (inactive),96.3% (inactive),105% (inactive),85.5% (inactive) and 101% (inactive),94.9% (inactive) and 119% (inactive),104% (inactive) and 113% (inactive),94.3% (inactive) and 95.3% (inactive),95% (inactive) and 96.6% (inactive),93.8% (inactive) and 94% (inactive),88.6% (inactive) and 107% (inactive),120% (inactive) and 103% (inactive),,
CC1CCC2(OC1)OC1CC3C4CC=C5CC(O)CCC5(C)C4CCC3(C)C1C2C (stereo not drawn),29.7% (inactive),71.4% (inactive),102% (inactive),114% (inactive),95.7% (inactive),114% (inactive),67.5% (inactive),105% (inactive),86.8% (inactive),114% (inactive),106% (inactive),130% (inactive),116% (inactive),106% (inactive),105% (inactive),92.2% (inactive),112% (inactive),104% (inactive),,
NC(Cc1c[nH]c2ccccc12)C(=O)O (stereo not drawn),53.3% (inactive) and 105% (inactive),86.6% (inactive) and 103% (inactive),58.3% (inactive) and 93.5% (inactive),91.7% (inactive) and 103% (inactive),108% (inactive) and 102% (inactive),106% (inactive) and 105% (inactive),105% (inactive) and 120% (inactive),120% (inactive) and 107% (inactive),115% (inactive) and 95.3% (inactive),105% (inactive) and 111% (inactive),110% (inactive),113% (inactive) and 102% (inactive),98.9% (inactive) and 105% (inactive),111% (inactive) and 95.9% (inactive),105% (inactive) and 98.5% (inactive),91.4% (inactive) and 86.7% (inactive),103% (inactive) and 101% (inactive),108% (inactive) and 109% (inactive),,
OCC1OC(O)C(O)C(O)C1O (stereo not drawn),106% (inactive),110% (inactive),108% (inactive),106% (inactive),103% (inactive),109% (inactive),126% (inactive),120% (inactive),116% (inactive),101% (inactive),102% (inactive),110% (inactive),113% (inactive),96.9% (inactive),82.6% (inactive),,94% (inactive),128% (inactive),,
O=C1OC(C(O)C(O)CO)C(O)=C1O (stereo not drawn),103% (inactive) and 107% (inactive),98.1% (inactive) and 105% (inactive),102% (inactive) and 105% (inactive),94.6% (inactive) and 96.4% (inactive),106% (inactive) and 112% (inactive),114% (inactive) and 92.9% (inactive),111% (inactive),115% (inactive) and 109% (inactive),120% (inactive) and 119% (inactive),95% (inactive) and 102% (inactive),103% (inactive) and 83.1% (inactive),106% (inactive),114% (inactive) and 109% (inactive),117% (inactive) and 105% (inactive),98.9% (inactive) and 97.4% (inactive),100% (inactive) and 92.8% (inactive),-23.7% (active) and 98.9% (inactive),109% (inactive) and 103% (inactive),,
c1ccc2c(c1)OC1OC2Oc2ccccc21,76.1% (inactive),106% (inactive),104% (inactive),103% (inactive),105% (inactive),102% (inactive),97% (inactive),101% (inactive),92.9% (inactive),95.7% (inactive),100% (inactive),93.2% (inactive),115% (inactive),96.9% (inactive),107% (inactive),113% (inactive),105% (inactive),87.3% (inactive),,
NC(Cc1ccccc1)C(=O)NC(Cc1ccccc1)C(=O)O (stereo not drawn) (H-Phe-Phe-OH; configuration not given here),97.4% (inactive) and 102% (inactive),112% (inactive) and 101% (inactive),101% (inactive) and 99.7% (inactive),99% (inactive) and 95.1% (inactive),102% (inactive) and 100% (inactive),97.6% (inactive) and 110% (inactive),99.7% (inactive) and 103% (inactive),108% (inactive) and 111% (inactive),98.3% (inactive) and 112% (inactive),105% (inactive) and 107% (inactive),89.3% (inactive) and 91.7% (inactive),108% (inactive) and 106% (inactive),109% (inactive) and 99.7% (inactive),102% (inactive) and 108% (inactive),98.9% (inactive) and 94.3% (inactive),,112% (inactive),105% (inactive) and 107% (inactive),,
c1ccc(CNCCNCc2ccccc2)cc1,95.3% (inactive),101% (inactive),124% (inactive),102% (inactive),103% (inactive),107% (inactive),120% (inactive),121% (inactive),114% (inactive),112% (inactive),103% (inactive),107% (inactive),106% (inactive),107% (inactive),93.4% (inactive),103% (inactive),116% (inactive),120% (inactive),,
CC(C)NC(=O)N/C=C(\C#N)C(N)=O,100% (inactive),116% (inactive),109% (inactive),92.5% (inactive),105% (inactive),104% (inactive),102% (inactive),105% (inactive),108% (inactive),100% (inactive),101% (inactive),92.1% (inactive),92.6% (inactive),93.4% (inactive),102% (inactive),90.9% (inactive),97.5% (inactive),92.7% (inactive),,
CC1CCC2(C(=O)O)CCC3(C)C(=CCC4C5(C)CCC(O)C(C)(C)C5CCC43C)C2C1C (stereo not drawn),39.3% (inactive) and 46.8% (inactive),48.5% (inactive) and 83.4% (inactive),93.3% (inactive),-8.77% (active) and 87.9% (inactive),59.3% (inactive) and 84.2% (inactive),91.6% (inactive) and 104% (inactive),96.7% (inactive) and 105% (inactive),56% (inactive) and 101% (inactive),-49% (active) and 63.1% (inactive),16.5% (inactive) and 97.3% (inactive),49% (inactive) and 77.2% (inactive),263% (inactive) and 102% (inactive),59.8% (inactive) and 103% (inactive),15.2% (inactive) and 98.2% (inactive),,6.37% (active) and 85.7% (inactive),-29% (active) and 91.4% (inactive),59.6% (inactive) and 85.7% (inactive),84.3% (inactive) and 93.3% (inactive),-56.5% (active) and -70% (active)
NC(=O)NCCCC(N)C(=O)O (stereo not drawn),84% (inactive),96.5% (inactive),98% (inactive),113% (inactive),112% (inactive),100% (inactive),91.5% (inactive),106% (inactive),106% (inactive),102% (inactive),88.4% (inactive),95.7% (inactive),107% (inactive),107% (inactive),101% (inactive),104% (inactive),110% (inactive),101% (inactive),,
